This is an account of results in ChEMBL document CHEMBL3988442, “University of Dundee, Small-Polar-MMV Screening Library” (2021).

For some of these results: Measured potencies and affinities stand elsewhere.

Holding throughout (set-up): scale not given: direction of the effect not stated beside the values
Experiment [1] has as its target Protein translocase subunit SecA (Escherichia coli (strain K12)) (UniProt P10408). Kind of experiment: Assay to Identify E. coli SecA ATPase Inhibitors. The experiment is classed as functional. The settings on record: 30 µM.
The target in experiment [2] is T1, Ubiquitin-activating enzyme e1, putative (Leishmania donovani (strain BPK282A1)) (UniProt E9BSI1).
T1 sequence (whole entry): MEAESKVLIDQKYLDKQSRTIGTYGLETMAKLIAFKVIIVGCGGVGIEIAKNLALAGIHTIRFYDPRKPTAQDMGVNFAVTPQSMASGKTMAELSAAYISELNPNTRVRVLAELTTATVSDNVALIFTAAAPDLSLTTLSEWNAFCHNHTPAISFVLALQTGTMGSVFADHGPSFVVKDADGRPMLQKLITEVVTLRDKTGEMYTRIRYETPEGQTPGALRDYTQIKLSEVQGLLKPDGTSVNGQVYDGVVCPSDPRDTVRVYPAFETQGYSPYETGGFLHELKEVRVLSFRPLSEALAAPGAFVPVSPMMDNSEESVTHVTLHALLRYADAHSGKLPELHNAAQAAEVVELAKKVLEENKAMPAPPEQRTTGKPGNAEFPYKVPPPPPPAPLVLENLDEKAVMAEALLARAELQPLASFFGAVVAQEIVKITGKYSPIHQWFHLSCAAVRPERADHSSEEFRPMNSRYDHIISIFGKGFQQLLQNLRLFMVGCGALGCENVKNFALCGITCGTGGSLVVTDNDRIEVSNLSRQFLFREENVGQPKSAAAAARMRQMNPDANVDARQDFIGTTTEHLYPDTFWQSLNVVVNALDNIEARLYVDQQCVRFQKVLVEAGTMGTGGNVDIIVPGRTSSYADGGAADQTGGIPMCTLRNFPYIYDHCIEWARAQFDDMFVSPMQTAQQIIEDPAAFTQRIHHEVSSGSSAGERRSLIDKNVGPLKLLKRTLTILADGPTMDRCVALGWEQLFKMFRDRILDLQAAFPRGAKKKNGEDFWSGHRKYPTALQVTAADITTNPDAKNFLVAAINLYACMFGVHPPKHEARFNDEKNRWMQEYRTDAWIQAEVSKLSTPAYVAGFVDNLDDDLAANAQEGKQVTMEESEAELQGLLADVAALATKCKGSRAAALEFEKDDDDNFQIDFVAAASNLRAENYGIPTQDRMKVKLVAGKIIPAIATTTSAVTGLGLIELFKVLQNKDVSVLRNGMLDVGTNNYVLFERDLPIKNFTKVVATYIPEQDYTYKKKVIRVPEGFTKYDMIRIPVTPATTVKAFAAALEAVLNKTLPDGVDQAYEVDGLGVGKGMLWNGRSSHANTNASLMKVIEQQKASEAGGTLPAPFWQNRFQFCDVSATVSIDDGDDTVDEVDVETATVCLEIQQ
Briefly: Leishmania donovani Ubiquitin Activating Enzyme (LdE1). The experiment is classed as functional. To be noted: 30 µM.

The target of experiment [3] is AMP-activated protein kinase, AMPK (Homo sapiens) (UniProt P54646+O43741+P54619+Q9UGJ0+Q9Y478+Q13131+Q9UGI9). Briefly: AMP-dependent Kinase enzyme assay. An in vitro enzyme assay that detects ADP turnover that is directly proportional to AMPK activity. This uses naive AMPK that is activated during the assay with MK-8722. In kind it is functional. To be noted: 30 µM.

In experiment [4] the target is Sialic acid-binding Ig-like lectin 9 (Homo sapiens) (UniProt Q9Y336). Kind of experiment: Hs-Siglec9 ALPHAscreen SOP 20170721. The settings on record: 10 µM.
Sequence of Sialic acid-binding Ig-like lectin 9 (Homo sapiens) (Q9Y336 whole entry): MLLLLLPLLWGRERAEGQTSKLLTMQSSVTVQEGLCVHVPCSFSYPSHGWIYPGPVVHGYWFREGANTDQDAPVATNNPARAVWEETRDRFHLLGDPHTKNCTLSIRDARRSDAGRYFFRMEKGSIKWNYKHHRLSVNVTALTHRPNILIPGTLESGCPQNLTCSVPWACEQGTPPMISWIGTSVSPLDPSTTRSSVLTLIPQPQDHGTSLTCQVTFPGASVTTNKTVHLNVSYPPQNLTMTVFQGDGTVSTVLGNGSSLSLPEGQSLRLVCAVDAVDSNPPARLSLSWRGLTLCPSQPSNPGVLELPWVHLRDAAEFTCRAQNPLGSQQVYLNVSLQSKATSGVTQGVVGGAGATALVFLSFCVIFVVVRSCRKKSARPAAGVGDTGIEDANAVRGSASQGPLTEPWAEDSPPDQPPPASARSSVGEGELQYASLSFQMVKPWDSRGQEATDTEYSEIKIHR
The subject of the next experiment is Trypanosoma cruzi. Kind of experiment: Trypanosoma cruzi phosphomannomutase and mannose-1-phosphate guanylyltransferase assay. In kind it is functional. To be noted: 10 µM.
In experiment [5] the target is T2, Arginase-2, mitochondrial (Homo sapiens) (UniProt P78540).
T2 sequence (whole entry): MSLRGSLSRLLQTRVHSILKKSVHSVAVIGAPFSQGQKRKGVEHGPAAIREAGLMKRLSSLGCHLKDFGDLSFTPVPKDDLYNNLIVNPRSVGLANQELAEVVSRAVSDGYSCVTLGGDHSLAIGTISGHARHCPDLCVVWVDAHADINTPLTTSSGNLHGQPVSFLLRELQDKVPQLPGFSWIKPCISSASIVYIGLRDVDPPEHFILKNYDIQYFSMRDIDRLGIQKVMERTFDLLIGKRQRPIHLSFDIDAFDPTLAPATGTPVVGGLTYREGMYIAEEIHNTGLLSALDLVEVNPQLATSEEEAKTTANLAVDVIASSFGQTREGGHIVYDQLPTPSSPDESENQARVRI
Kind of experiment: in vitro enzyme assay to detect the production of urea directly proportional to the activity of Arginase II. Also: in the data most compounds retested in dose-response had high values. The experiment is classed as functional. To be noted: 33.3 µM.

For experiment [6], the target named is T3, Proteasome subunit beta (Trypanosoma cruzi) (UniProt O96673).
T3 sequence (whole entry): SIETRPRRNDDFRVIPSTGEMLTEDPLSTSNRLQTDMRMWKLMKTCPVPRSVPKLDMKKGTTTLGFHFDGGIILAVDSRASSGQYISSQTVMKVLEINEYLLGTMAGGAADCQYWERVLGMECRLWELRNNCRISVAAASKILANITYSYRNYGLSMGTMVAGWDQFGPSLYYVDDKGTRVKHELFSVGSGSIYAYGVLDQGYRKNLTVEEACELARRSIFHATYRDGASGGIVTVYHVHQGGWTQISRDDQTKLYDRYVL
Kind of experiment: Trypanosoma cruzi proteasome chymotrypsin-like activity (TcProtChymo) assay. Also: in the data most compounds retested in dose-response had high values. In kind it is functional. To be noted: 9.37 µM.

The species entered for the next experiment is Homo sapiens. Kind of experiment: To identify inhibition of the IFN signalling (Jak-Stat) pathway via expression of an eGFP reporter gene under the control of an IFN-stimulated response element (ISRE) containing MxA promoter. To be noted: 30 µM. The experiment is classed as functional. (In general: Reporter assays use an easily measured gene product as a stand-in for the process of interest.)

In experiment [7] the target is T4, Tyrosyl-tRNA synthetase, putative (Trypanosoma cruzi (strain CL Brener)) (UniProt Q4DSP6).
T4 sequence (whole entry): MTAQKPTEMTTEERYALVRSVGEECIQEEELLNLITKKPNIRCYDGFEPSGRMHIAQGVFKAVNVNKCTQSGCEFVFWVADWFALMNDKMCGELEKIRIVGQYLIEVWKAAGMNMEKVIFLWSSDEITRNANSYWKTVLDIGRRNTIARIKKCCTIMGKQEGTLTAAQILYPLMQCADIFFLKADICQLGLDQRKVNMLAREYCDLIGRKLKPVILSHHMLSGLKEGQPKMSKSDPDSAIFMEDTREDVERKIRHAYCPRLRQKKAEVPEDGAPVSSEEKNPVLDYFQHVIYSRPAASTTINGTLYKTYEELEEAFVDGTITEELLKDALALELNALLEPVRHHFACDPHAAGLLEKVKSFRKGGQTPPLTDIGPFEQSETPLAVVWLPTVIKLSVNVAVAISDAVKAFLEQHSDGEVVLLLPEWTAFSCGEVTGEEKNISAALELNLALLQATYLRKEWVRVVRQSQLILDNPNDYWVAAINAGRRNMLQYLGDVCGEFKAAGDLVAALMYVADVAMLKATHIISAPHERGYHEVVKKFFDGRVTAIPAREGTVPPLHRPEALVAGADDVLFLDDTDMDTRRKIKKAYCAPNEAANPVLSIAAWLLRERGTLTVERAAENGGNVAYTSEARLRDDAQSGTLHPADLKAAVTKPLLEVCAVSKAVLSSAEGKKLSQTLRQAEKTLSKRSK
Kind of experiment: Trypanosoma cruzi tyrosyl tRNA synthetase (TcYRS) _High Tyrosine SOP. Also: in the data most compounds retested in dose-response had high values. The experiment is classed as functional. The settings on record: 30 µM.

In experiment [8] the target is T4, Tyrosyl-tRNA synthetase, putative (Trypanosoma cruzi (strain CL Brener)). Kind of experiment: Trypanosoma cruzi tyrosyl tRNA synthetase (TcYRS) SOP. In kind it is functional. To be noted: 30 µM.
Experiment [9] concerns the target Chromo domain-containing protein 1 (Saccharomyces cerevisiae (strain ATCC 204508 / S288c) (Baker's yeast)) (UniProt P32657). Kind of experiment: ScCHD-1 Enzyme Inhibition Assay. Also: in the data most compounds retested in dose-response had high values. In kind it is functional. To be noted: 30 µM.

Sequence of Chromo domain-containing protein 1 (Saccharomyces cerevisiae (strain ATCC 204508 / S288c) (Baker's yeast)) (P32657 whole entry, the tested form may be a part): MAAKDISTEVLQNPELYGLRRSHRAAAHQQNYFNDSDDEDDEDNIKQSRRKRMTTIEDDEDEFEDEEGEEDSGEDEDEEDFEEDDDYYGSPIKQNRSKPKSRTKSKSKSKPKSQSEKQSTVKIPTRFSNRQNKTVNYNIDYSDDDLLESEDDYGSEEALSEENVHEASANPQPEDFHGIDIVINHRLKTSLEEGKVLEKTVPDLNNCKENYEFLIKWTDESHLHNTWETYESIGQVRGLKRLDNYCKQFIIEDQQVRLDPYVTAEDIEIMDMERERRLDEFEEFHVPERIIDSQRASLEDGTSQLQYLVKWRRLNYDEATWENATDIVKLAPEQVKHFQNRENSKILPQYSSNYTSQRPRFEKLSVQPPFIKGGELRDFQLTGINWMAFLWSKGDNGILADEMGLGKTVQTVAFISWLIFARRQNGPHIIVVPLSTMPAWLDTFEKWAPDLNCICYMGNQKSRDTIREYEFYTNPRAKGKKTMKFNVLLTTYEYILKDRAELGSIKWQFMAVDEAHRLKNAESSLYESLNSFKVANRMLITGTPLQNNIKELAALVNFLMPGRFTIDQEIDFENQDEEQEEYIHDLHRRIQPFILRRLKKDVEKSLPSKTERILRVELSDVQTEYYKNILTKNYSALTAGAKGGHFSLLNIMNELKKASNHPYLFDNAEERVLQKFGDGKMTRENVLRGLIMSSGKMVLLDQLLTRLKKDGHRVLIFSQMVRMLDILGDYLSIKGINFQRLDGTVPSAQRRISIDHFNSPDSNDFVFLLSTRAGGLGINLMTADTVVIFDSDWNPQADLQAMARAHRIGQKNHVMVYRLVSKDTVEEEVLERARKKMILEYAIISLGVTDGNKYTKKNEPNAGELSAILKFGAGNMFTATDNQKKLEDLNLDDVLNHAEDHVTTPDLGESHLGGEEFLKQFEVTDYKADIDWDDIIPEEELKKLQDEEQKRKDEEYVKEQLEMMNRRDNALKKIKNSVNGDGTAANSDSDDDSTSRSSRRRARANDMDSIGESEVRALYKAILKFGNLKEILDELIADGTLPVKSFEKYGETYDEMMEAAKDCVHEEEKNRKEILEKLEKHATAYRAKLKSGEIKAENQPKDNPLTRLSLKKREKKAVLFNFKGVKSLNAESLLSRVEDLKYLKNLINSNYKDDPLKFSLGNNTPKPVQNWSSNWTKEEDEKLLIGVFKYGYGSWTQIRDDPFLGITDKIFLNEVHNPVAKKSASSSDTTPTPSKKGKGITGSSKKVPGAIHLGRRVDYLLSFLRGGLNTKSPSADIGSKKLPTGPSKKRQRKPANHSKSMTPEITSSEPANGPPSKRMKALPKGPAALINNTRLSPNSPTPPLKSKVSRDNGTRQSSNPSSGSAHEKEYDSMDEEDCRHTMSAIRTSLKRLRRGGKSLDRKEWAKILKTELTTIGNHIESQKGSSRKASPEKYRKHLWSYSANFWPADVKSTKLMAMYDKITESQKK
Sequence of Protein translocase subunit SecA (Escherichia coli (strain K12)) (P10408 whole entry): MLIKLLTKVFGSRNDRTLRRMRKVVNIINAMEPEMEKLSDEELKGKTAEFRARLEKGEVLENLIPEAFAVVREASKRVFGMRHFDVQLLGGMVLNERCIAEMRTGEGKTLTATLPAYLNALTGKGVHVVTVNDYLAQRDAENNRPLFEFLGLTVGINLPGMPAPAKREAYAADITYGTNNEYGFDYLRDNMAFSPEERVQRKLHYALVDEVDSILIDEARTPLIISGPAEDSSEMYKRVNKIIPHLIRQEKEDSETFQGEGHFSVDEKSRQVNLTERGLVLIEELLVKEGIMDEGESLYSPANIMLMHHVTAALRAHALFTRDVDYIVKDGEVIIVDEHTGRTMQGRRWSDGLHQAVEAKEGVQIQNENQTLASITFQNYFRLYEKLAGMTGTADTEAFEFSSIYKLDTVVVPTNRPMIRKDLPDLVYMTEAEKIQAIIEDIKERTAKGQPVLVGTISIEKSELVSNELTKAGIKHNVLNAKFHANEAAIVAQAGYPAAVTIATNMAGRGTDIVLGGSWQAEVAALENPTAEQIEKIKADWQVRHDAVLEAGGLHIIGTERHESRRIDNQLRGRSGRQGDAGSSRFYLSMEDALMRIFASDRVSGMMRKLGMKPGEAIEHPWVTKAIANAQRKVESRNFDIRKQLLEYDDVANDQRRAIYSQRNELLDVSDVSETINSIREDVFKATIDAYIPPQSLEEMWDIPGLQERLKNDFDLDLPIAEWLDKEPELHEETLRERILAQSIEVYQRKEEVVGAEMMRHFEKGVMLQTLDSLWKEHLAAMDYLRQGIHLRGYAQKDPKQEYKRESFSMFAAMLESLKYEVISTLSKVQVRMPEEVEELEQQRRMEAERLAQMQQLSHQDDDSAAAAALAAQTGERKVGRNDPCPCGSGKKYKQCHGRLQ

`COc1ncccc1CN1Cc2nnn(C)c2C(COCC2CC2)C1` (stereo not drawn): the Percent Effect is -1.6% in [1]; 7.79% in experiment [2]; 4.07% in experiment [3]; -3.49% in [4]; -5.62% in the experiment with Trypanosoma cruzi; 3.23% in experiment [5]. The Percent Effect in [6] was 1.92%; in the experiment listed under Homo sapiens it was 2.8%; in experiment [7], 4.23%; in experiment [8], 14.1%; in experiment [9], -4.09%.
Turning to `c1ccc(-c2nc(CN3CCCC3Cn3cncn3)cs2)cc1` (stereo not drawn), the Percent Effect is -2.21% in experiment [1]; -17.7% in experiment [2]; -1.4% in experiment [3]; 4.03% in [4]; 3.68% in the experiment on Trypanosoma cruzi; -2.28% in experiment [5]. Besides, the Percent Effect in experiment [6] is 1.39%; in the experiment filed under Homo sapiens, -16.9%; in experiment [7], 4.43%; in [8], 3.8%; in experiment [9] it was 25.8%.
As for `CCc1nc2ccccc2c(=O)n1CC1(O)CCN(S(C)(=O)=O)CC1`, the Percent Effect is -1.91% in experiment [1]; 17.6% in experiment [2]; 10.4% in [3]; 9.5% in experiment [4]; 1.58% in the experiment with Trypanosoma cruzi; 7.66% in [5]. Moreover, the Percent Effect in experiment [6] was 10.8%; in the experiment filed under Homo sapiens, 17.4%; in experiment [7] it was 5.38%; in experiment [8], 14.3%; in experiment [9], -11.7%.
In the case of `CC(NC(=O)COc1ccc(F)cc1)c1nnc2n1CCCCC2` (stereo not drawn), the Percent Effect in experiment [1] was -3.7%; in [2], 16.2%; in experiment [3], -13.2%; in experiment [4], 13.2%; in the experiment with Trypanosoma cruzi, 5.19%; in experiment [5], -8.02%. For the same compound, the Percent Effect in experiment [6] was 0.36%; in the experiment listed under Homo sapiens it was 0.906%; in [7], 4.43%; in experiment [8], 18.5%; in experiment [9], -14.6%.
For `O=C(Nc1ccccn1)N(CCO)Cc1ccsc1`, the Percent Effect in [1] is -2.18%; in experiment [2], 10.5%; in experiment [3] it was 4.91%; in [4] it was 14.4%; in the experiment with Trypanosoma cruzi, 0.564%; in experiment [5], 0%. Moreover, the Percent Effect was 11.2% in experiment [6]; 9.82% in the experiment listed under Homo sapiens; 8.33% in experiment [7]; 17.1% in experiment [8]; -3.38% in experiment [9].
As to `COc1cccc(C(=O)N2CCc3ncnc(C)c3CC2)c1`, the Percent Effect in [1] was -2.5%; in experiment [2], 2.74%; in [3], -0.34%; in experiment [4], 2.4%; in the experiment on Trypanosoma cruzi, -5.16%; in [5], 0.399%. Moreover, the Percent Effect is 10.4% in [6]; 2.5% in the experiment listed under Homo sapiens; 6.25% in experiment [7]; 11.1% in experiment [8]; -8.63% in [9].
As to `CNS(=O)(=O)c1ccc(C(=O)NC2CCc3nc(C)cn3C2)o1` (stereo not drawn), the Percent Effect in experiment [1] is -4.88%; in [2], 7.89%; in experiment [3] it was 5.73%; in [4], 6.53%; with Trypanosoma cruzi it was 2.26%; in [5], -3.45%. For the same compound, the Percent Effect is 11% in experiment [6]; -11.5% in the experiment listed under Homo sapiens; 3.43% in experiment [7]; 17.1% in [8]; -10.4% in experiment [9].
As for `Cc1nc(CN2CCCCC2Cn2cncn2)nc2ccccc12` (stereo not drawn), the Percent Effect is -2.07% in experiment [1]; 26% in experiment [2]; -3.54% in experiment [3]; -19.4% in [4]; 3.23% in the experiment with Trypanosoma cruzi; 1.47% in experiment [5]. In addition, the Percent Effect was 20.1% in experiment [6]; 2.22% in the experiment filed under Homo sapiens; 10.5% in experiment [7]; 23.5% in experiment [8]; -22.8% in experiment [9].
